From the supplement of paper PMC6555819

Legend:
Test in all cases: PBM binding z-score (relative to random genomic background probes); higher = stronger binding; sequences stand for … in GC…GCGATTGACAGCGTAGAATGAAGG
[1] = system: RARb homodimer (NR concentration 270 nM)
How it was run: (§1)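 Ligand-free nuclear receptor dimers were applied to custom Agilent 4×180K protein-binding microarrays whose double-stranded probes carried direct-repeat seeds, single-nucleotide variants, half-site ablations and random human genomic background sequences in 34-nt variable regions. Incubation lasted 1 h. Binding z-scores were computed against the random background probes from regression-normalized fluorescence.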

[2] = system: RARg:RXRa (NR concentration 270 nM, RXRa partner concentration 90 nM)
How it was run: as §1

[3] = system: RARg homodimer (NR concentration 270 nM)
How it was run: as §1

[4] = system: RXRa DBDmut IVT, anti-RXR (DBD mutation: RXRa K156A/R161A, NR concentration 90 nM)
How it was run: as §1

[5] = system: RXRa homodimer (NR concentration 180 nM)
How it was run: as §1

[6] = system: THRa:RXRa (NR concentration 90 nM, RXRa partner concentration 90 nM)
How it was run: as §1

[7] = system: THRa homodimer (NR concentration 90 nM)
How it was run: as §1

[8] = system: VDR homodimer (NR concentration 270 nM)
How it was run: as §1

| Sequence | PBM binding z-score [1] | PBM binding z-score [2] | PBM binding z-score [3] | PBM binding z-score [4] | PBM binding z-score [5] | PBM binding z-score [6] | PBM binding z-score [7] | PBM binding z-score [8] |
| --- | --- | --- | --- | --- | --- | --- | --- | --- |
| CAAACTAGGTCACGAAAGTTCAAAGTCGAATGAC | 5 | 6.73 | 7.67 | 2.96 | 5.99 | 4.31 | 1.46 | 4.82 |
| GCGACAGGGGCATCAGCAGGTTACCATAACTTAA | 1.23 | 1.9 | 0.934 | 0.988 | 0.871 | 1.61 | 0.015 | 0.188 |
| ATCTCTAGGTCAAGATAGTTCAGTGAATGCAAAT | 3.89 | 4.63 | 5.48 | 1.58 | 3.14 | 3.35 | 1.71 | 1.73 |
| ATCGAAAGGTAGTGAGGTGAGTATACAGAAAGGC | 0.406 | 0.407 | 0.62 | -0.693 | 0.164 | 1.5 | 0.917 | -0.237 |
| AGAACGAGGGCAATGAGTTGATAACACGGGTGGC | 0.742 | 1.31 | 1.53 | 1.96 | 0.961 | 1.04 | -0.289 | 3.3 |
| TCTGCTAGGTCAGCTGGTCAGCTAACGAGCTGCC | 2.62 | 3.42 | 4.27 | 0.17 | 1.51 | 1.8 | -0.216 | -1.3 |
| CGAACTGGGTCATTGACAGGACAGTGAATAGTAA | 2.17 | 4.32 | 3.3 | 1.94 | 2.88 | 2.41 | 0.357 | 1.05 |
| GGAACGAGGGCCTTCGAGTTGATAGCATGGCGAT | -1.03 | -0.45 | -0.368 | 0.207 | -0.125 | 0.262 | -1.24 | -0.335 |
| CCAGACAGGTGAGAAGGTAAATCAGCCTCGATTA | 0.187 | 0.461 | 0.353 | -0.268 | 0.202 | 0.113 | -0.24 | -0.437 |
| CCTCCTGGGCCAAAAAGGTCATTGATGCCGATAA | 4.4 | 4.5 | 3.91 | 0.197 | 4.5 | 3.12 | 0.604 | 2.38 |
| CATACTAGGTCAAGGTCAAAGTCGGTTTGTGCCA | 5.08 | 6.18 | 6.66 | 3.15 | 5.93 | 4.24 | 3.85 | 4.88 |
| TCATATAGGGAATACAGGTGAAAGTCGGCATCTA | 0.795 | 0.472 | 0.506 | 1.68 | 1.24 | 0.864 | 0.624 | 0.435 |
| CCTACTGGGCCGTCAGGTCATTGATATCAACGTT | 2.18 | 1.33 | 1.37 | 0.28 | 1.11 | 3.18 | 3.49 | 1.16 |
| CAAACTAAGTCACGAAAGGTCAAAGTCGAATGAC | 5.04 | 6.02 | 5.67 | 0.992 | 6.79 | 4.42 | 1.2 | 2.58 |
| CCTCGGAGGACAACAGGAGATCAGAGCTGCCAGA | 0.118 | 0.145 | 0.783 | 0.248 | -0.305 | 0.396 | -0.247 | -0.168 |
| TCAGACAGGTGAAGGTAACGCAGGTACGCAGTCG | 0.708 | 0.407 | 0.419 | 0.772 | 1.05 | 1.01 | 0.208 | -0.187 |
| CGTCAAAGATCAACTAAGGTAACGTAAAGCACGC | 0.577 | 0.743 | 0.647 | 0.338 | 0.921 | 4.69 | 1.79 | 0.342 |
